Source: PubChem BioAssay AID1159580 (chemical genetic matrix, 2015)
Where “and” joins values, the source holds several entries; their conditions need not be identical. Equal entries are not always repeated. Screen size: about 5,500 compounds; about 2,000 (36%) were called active. Another 18% or so got no clear call; they are omitted. No stated cut-off is given here; in the data, active means normalized growth mostly below about 0.91 (no sharp cut-off); inconclusive means no clear call, values can overlap the other calls; inactive means mostly above about 0.92. This is one part of the list.

Assay: chemical genetic growth profiling, strain panel (AID 1159580);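 further: tested at 20 µM; growth read once vehicle control cultures reached saturation at 30 °C; 1 = growth at the plate median or of vehicle wells; lower values mean less growth of the strain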
Settings: growth OD

Measured: normalized growth

CN1CCN(C2=Nc3cc(Cl)ccc3Nc3ccccc32)CC1
inactive: S. cerevisiae deletion strains, locus YJR066W, strain TOR1, hits give low values 0.997 | S. cerevisiae deletion strains, locus YJR075W, strain HOC1, hits give low values 0.982 | S. cerevisiae deletion strains, locus YKL009W, strain mrt4, hits give low values 1.01 | S. cerevisiae deletion strains, locus YKL068W, hits give low values 1.01 | S. cerevisiae deletion strains, locus YKL085W, strain MDH1 (second series), hits give low values 1.04 | S. cerevisiae deletion strains, locus YKL085W, strain MDH1, hits give low values 1.04 | S. cerevisiae deletion strains, locus YKL160W, strain elf1, hits give low values 0.972 | S. cerevisiae deletion strains, locus YKL190W, strain CNB1, hits give low values 1.02 | S. cerevisiae deletion strains, locus YKR001C, strain vps1, hits give low values 1.03 | S. cerevisiae deletion strains, locus YKR026C, strain gcn3, hits give low values 0.988 | S. cerevisiae deletion strains, locus YKR091W, strain srl3, hits give low values 0.98 | S. cerevisiae deletion strains, locus YLL001W, strain dnm1, hits give low values 0.984 | S. cerevisiae deletion strains, locus YLL026W, hits give low values 1 | S. cerevisiae deletion strains, locus YLL041C, strain sdh2, hits give low values 0.992 | S. cerevisiae deletion strains, locus YLR027C, strain aat2, hits give low values 0.988 | S. cerevisiae deletion strains, locus YLR039C, strain RIC1, hits give low values 1.25 | S. cerevisiae deletion strains, locus YLR058C, strain SHM2, hits give low values 1.01 | S. cerevisiae deletion strains, locus YLR102C, strain apc9, hits give low values 1.02 | S. cerevisiae deletion strains, locus YLR113W, strain HOG1, hits give low values 1.01 | S. cerevisiae deletion strains, locus YLR221C, strain rsa3, hits give low values 1.01 | S. cerevisiae deletion strains, locus YLR258W, strain gsy2, hits give low values 0.983 | S. cerevisiae deletion strains, locus YLR262C, strain YPT6 (second series), hits give low values 1.05 | S. cerevisiae deletion strains, locus YLR262C, strain YPT6, hits give low values 1.2 | S. cerevisiae deletion strains, locus YLR268W, strain sec22, hits give low values 1.01 | S. cerevisiae deletion strains, locus YLR320W, strain mms22, hits give low values 0.952 | S. cerevisiae deletion strains, locus YLR330W, strain CHS5, hits give low values 1.02 | S. cerevisiae deletion strains, locus YLR342W, strain FKS1 (second series), hits give low values 1.04 | S. cerevisiae deletion strains, locus YLR342W, strain FKS1, hits give low values 0.953 | S. cerevisiae deletion strains, locus YLR357W, strain rsc2, hits give low values 1.01 | S. cerevisiae deletion strains, locus YLR370C, strain arc18, hits give low values 0.984 | S. cerevisiae deletion strains, locus YLR371W, strain rom2, hits give low values 1.03 | S. cerevisiae deletion strains, locus YLR384C, strain iki3, hits give low values 0.984 | S. cerevisiae deletion strains, locus YLR418C, strain cdc73, hits give low values 0.955 | S. cerevisiae deletion strains, locus YML016C, strain PPZ1, hits give low values 1.01 | S. cerevisiae deletion strains, locus YML032C, strain rad52, hits give low values 0.935 | S. cerevisiae deletion strains, locus YML120C, strain ndi1, hits give low values 0.98 | S. cerevisiae deletion strains, locus YML124C, strain tub3, hits give low values 1.02 | S. cerevisiae deletion strains, locus YMR058W, strain fet3, hits give low values 0.982 | S. cerevisiae deletion strains, locus YMR078C, strain ctf18, hits give low values 1.02 | S. cerevisiae deletion strains, locus YMR125W, strain sto1, hits give low values 0.943 | S. cerevisiae deletion strains, locus YMR129W, hits give low values 0.99 | S. cerevisiae deletion strains, locus YMR205C, strain PFK2, hits give low values 0.977 | S. cerevisiae deletion strains, locus YMR223W, strain ubp8, hits give low values 1.02 | S. cerevisiae deletion strains, locus YMR231W, strain pep5, hits give low values 0.986 | S. cerevisiae deletion strains, locus YMR263W, strain SAP30, hits give low values 0.986 | S. cerevisiae deletion strains, locus YMR307W, strain GAS1, hits give low values 1.1 | S. cerevisiae deletion strains, locus YNL067W, strain RPL9B, hits give low values 0.974 | S. cerevisiae deletion strains, locus YNL071W, strain lat1, hits give low values 0.937 | S. cerevisiae deletion strains, locus YNL128W, strain TEP1, hits give low values 0.991 | S. cerevisiae deletion strains, locus YNL153C, strain GIM3, hits give low values 0.993 and 1.01 | S. cerevisiae deletion strains, locus YNL175C, strain NOP13, hits give low values 0.999 | S. cerevisiae deletion strains, locus YNL183C, strain NPR1, hits give low values 0.99 | S. cerevisiae deletion strains, locus YNL209W, strain ssb2, hits give low values 0.973 | S. cerevisiae deletion strains, locus YNL224C, strain SQS1, hits give low values 1.01 | S. cerevisiae deletion strains, locus YNL233W, strain BNI4, hits give low values 0.988 | S. cerevisiae deletion strains, locus YNL248C, strain rpa49, hits give low values 0.957 | S. cerevisiae deletion strains, locus YNL250W, strain rad50, hits give low values 0.966 | S. cerevisiae deletion strains, locus YNL271C, strain bni1, hits give low values 1.01 | S. cerevisiae deletion strains, locus YNL298W, strain CLA4, hits give low values 0.984 | S. cerevisiae deletion strains, locus YNL307C, strain MCK1, hits give low values 0.995 | S. cerevisiae deletion strains, locus YNL322C, strain KRE1 (second series), hits give low values 0.956 | S. cerevisiae deletion strains, locus YNL322C, strain KRE1, hits give low values 1.01 | S. cerevisiae deletion strains, locus YNR049C, strain mso1, hits give low values 0.99 | S. cerevisiae deletion strains, locus YNR052C, strain pop2, hits give low values 1.01 | S. cerevisiae deletion strains, locus YOL006C, strain TOP1, hits give low values 0.988 | S. cerevisiae deletion strains, locus YOL012C, strain htz1 2.02 | S. cerevisiae deletion strains, locus YOL147C, strain pex11, hits give low values 1.02 | S. cerevisiae deletion strains, locus YOR001W, strain rrp6, hits give low values 0.996 | S. cerevisiae deletion strains, locus YOR061W, strain CKA2, hits give low values 1.01 | S. cerevisiae deletion strains, locus YOR069W, strain VPS5, hits give low values 1.07 | S. cerevisiae deletion strains, locus YOR070C, strain gyp1, hits give low values 0.989 | S. cerevisiae deletion strains, locus YOR080W, strain dia2, hits give low values 0.974 | S. cerevisiae deletion strains, locus YOR083W, strain WHI5, hits give low values 0.92 | S. cerevisiae deletion strains, locus YOR106W, strain vam3, hits give low values 0.978 | S. cerevisiae deletion strains, locus YOR136W, strain idh2, hits give low values 1.02 | S. cerevisiae deletion strains, locus YOR144C, strain elg1, hits give low values 1.01 | S. cerevisiae deletion strains, locus YOR184W, strain ser1, hits give low values 1.03 | S. cerevisiae deletion strains, locus YOR231W, strain MKK1, hits give low values 1.01 | S. cerevisiae deletion strains, locus YOR265W, strain rbl2, hits give low values 0.993 | S. cerevisiae deletion strains, locus YOR270C, strain vph1, hits give low values 0.96 | S. cerevisiae deletion strains, locus YOR290C, strain snf2, hits give low values 0.943 | S. cerevisiae deletion strains, locus YOR316C, strain cot1, hits give low values 1.03 | S. cerevisiae deletion strains, locus YPL051W, strain arl3, hits give low values 0.965 | S. cerevisiae deletion strains, locus YPL055C, strain LGE1, hits give low values 0.93 | S. cerevisiae deletion strains, locus YPL078C, strain atp4, hits give low values 0.959 | S. cerevisiae deletion strains, locus YPL106C, strain sse1, hits give low values 0.999 | S. cerevisiae deletion strains, locus YPL240C, strain hsp82, hits give low values 0.979 | S. cerevisiae deletion strains, locus YPL241C, strain CIN2, hits give low values 1.05 and 1 | S. cerevisiae deletion strains, locus YPL256C, strain CLN2, hits give low values 1.05 | S. cerevisiae deletion strains, locus YPR119W, strain clb2, hits give low values 1.01 | S. cerevisiae deletion strains, locus YPR141C, strain kar3, hits give low values 1.02 | S. cerevisiae deletion strains, locus YPR163C, strain tif3, hits give low values 1.01 | S. cerevisiae deletion strains, locus YPR167C, strain met16, hits give low values 1.02 | S. cerevisiae deletion strains, strain wtn01, hits give low values 1 | S. cerevisiae strains, strain wild type, hits give low values 1.02
